The list is not random: actives were taken first. Their share in the collection is about 13%.
Pf growth 48h = inhibits P. falciparum growth in the first generation, 48 h. P. falciparum luciferase growth in erythrocytes, 48 h. Potency, µM (doses to about 28.7 µM), for the others: at the highest dose activity change, negative = inhibition, hits mostly inhibitors. 310,000 compounds, 5.9% hits; note: potency is the fitted concentration of half-maximal effect
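In quantitative HTS format, infected erythrocytes bearing luciferase-reporter parasites were treated for a single generation at 37 C. Luminescence after adding detection reagent served as the growth measure.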
HCMV antiviral = inhibitors of human cytomegalovirus; 410,000 compounds, 4.5% hits; AID 1259415; HFF cells, HCMV-luciferase reporter, 72 h; stronger effect = lower value; activity change, negative = inhibition, % at 57.5 µM; in the data active = activity change below about -60%; inconclusive = no clear call, values can overlap the other calls; inactive = above about -39%
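Human foreskin fibroblasts infected with luciferase-reporter HCMV at MOI 1 PFU/cell, compounds at two doses. Luciferase measured 72 h post infection; normalized to buffer-only basal and Salinomycin (10uM) controls.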
HCV inhibitor = HCV inhibition. 340,000 compounds, 3.4% hits. Potency, µM (titrated, usually from 41.8 µM), without a hit: at the highest dose activity change, negative = inhibition, usual class: inhibitors. AID 651820. Huh7.5.1 HCVcc-Cre infection, luciferase reporter, 44 h; note: potency is the fitted concentration of half-maximal effect
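Whole-lifecycle infectious HCVcc-Cre system; cells 1,000/well, compound then virus (~0.5 moi) added 4 h after plating, 44 h culture. Luciferase read 15 sec following 15 min substrate incubation, room temp.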
Pf growth 96h = inhibits malaria parasite growth, 96 h | P. falciparum luciferase reporter growth, 96 h | Potency, µM (top dose mostly 28.7 µM), inactives show at the top dose activity change, negative = inhibition, usual class: inhibitors | 320,000 compounds, 6.9% hits | AID 504834; note: potency is the fitted concentration of half-maximal effect
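Cell-based qHTS: luciferase-tagged P. falciparum in erythrocytes (2% hematocrit, 0.05% parasitemia final) incubated with compounds for 96 hours, 37 C, 5% CO2; luciferase detection reagent then added and luminescence measured.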
Numbers without * were called inactive; u = inconclusive; x = no result shown; ! = not active in a repeat; [ ] = remark or other dose. Unless noted, calls come from the whole dose curve; as a rule, active = well fitted inhibition curve with a large enough effect; inconclusive = small, poorly fitted or top-dose-only effect, or another doubt; inactive = no such curve, though single readings can be large or run the other way. % is set by controls: 0 for no effect and ±100 for the full control effect.

SMILES | Pf growth 48h | HCMV antiviral | HCV inhibitor | Pf growth 96h
Cc1sc2ncnc(SC(C)C(=O)N3c4ccccc4Sc4ccccc43)c2c1C (configuration not stated) | 1.65µM* | u | u | 7.38µM*
COCCCNC(=O)c1c(NC(=O)Cc2coc3cc(C)cc(C)c23)sc2c1CCCC2 | x | -0.3 | x | x
COc1cc(OC)c(OC)cc1CNCCCSc1nnnn1C | x | 1.7 | x | x
O=C(COC(=O)C12CC3CC(CC(O)(C3)C1)C2)Nc1cccc(Br)c1 | 159.0% | -102.2* | 2.9% | 88.3%
COCCn1c(-c2ccccc2Cl)nc2c(c(=O)c3ccccc3n2C)c1=O | -18.7% | 13.1 | 3.5% | u
CCOc1ccccc1NC(C)C(=O)Nc1cc(C(F)(F)F)ccc1N1CCOCC1 (configuration not stated) | 0.586µM* | -17.2 | -2.9% | 0.294µM*
O=C(NCCn1ccc2ccccc21)c1ccc(S(=O)(=O)N2CCCCC2)cc1 | 11.7µM* | -67.3* | u | u
O=C(Nc1ccc(F)cc1F)Nc1ccc(F)cc1F | 87.2% | u | -11.5% | -0.9%
COc1ccc(-c2cn3nc(SCC(=O)Nc4ccccc4F)ccc3n2)cc1 | x | 43.5 | x | x
COc1cc(CN(C)c2ncnc3sccc23)ccc1OC(F)F | u | u | u | 13.1µM*
CCc1nn(CC(=O)NCCc2ccc(OC)cc2OC)c(=O)c2cc3occc3n12 | 1.1% | -61.5*! | u | 12.9%
O=C1C=CC(=O)C(CNc2ccc(C(=O)OCc3ccccc3)cc2)=C1 | x | -22.8 | 10µM* | x
CC(Nc1nc(-c2ccncc2)nc2ccccc12)c1ccccc1 (configuration not stated) | 5.22µM* | 53.6 | u | 4.65µM*
CC1CCN(S(=O)(=O)c2cc(C(=O)NCc3ccccc3)n(C)c2)CC1 | x | -80.9* | x | x
CCN(CC)CCn1c2ccccc2c2nc3ccccc3nc21 | -1.8% | -102.0* | u | 19.9%
CCOC(=O)c1ccc(NC(=O)c2cccc3c(=O)c4c([nH]c23)CCCC4)cc1 | x | 8.0 | x | x
COc1ccccc1NC(=S)N(Cc1ccco1)Cc1cc2cc(C)c(C)cc2[nH]c1=O | 13.1µM* | -61.9* | u | 2.08µM*
CSc1nn(Cc2ccccc2C)c(NC(C)=O)c1S(=O)(=O)c1ccc(C)cc1 | x | -1.0 | x | x
Cc1cc(NC(=O)c2ccc(NC(=O)C3CCCO3)cc2)ccc1Br (configuration not stated) | 27.8% | -73.6* | -1.5% | 1.0%
O=NN1CCN(c2ccncc2S(=O)(=O)N2CCCCC2)CC1 | -5.8% | 92.6 | 38.0% | -21.8%
C#CCOCCOCCOCCNc1nc(N2CCN(C(=O)C(Cc3cc4ccccc4[nH]3)n3cc(C(N)C(C)CC)nn3)CC2)nc(N2CCN(C(=O)C(Cc3cc4ccccc4[nH]3)n3cc(C(N)C(C)CC)nn3)CC2)n1 (configuration not stated) | u | x | -2.5% | 4.15µM*
COC(=O)c1ccc(Oc2nc(C)cc(Oc3ccccc3)n2)cc1 | u | -27.3 | 8.4% | 8.0%
COc1ccc(CCN2CN(S(=O)(=O)c3ccccc3)c3nc4ccccc4nc32)cc1OC | u | -65.6* | u | u
CC(C)Cn1nc(NS(=O)(=O)c2ccccc2)c2cc3ccccc3nc21 | 26.4% | 8.4 | 0.8% | u
CCCCc1cc(=O)oc2cc(C)c(CN3CCCC3)c(O)c12 | 4.15µM* | 1.2 | u | 104.7%
SMILES | Pf growth 48h | HCMV antiviral | HCV inhibitor | Pf growth 96h
Cc1ccc(S(=O)(=O)/C(C#N)=C/c2ccccc2OCc2ccccc2)cc1 | 2.3% | -68.9* | 21.1% | u
Cc1cc2c(cc1C)NC(CC(=O)Nc1ccccc1SC(F)(F)F)C(=O)N2 (configuration not stated) | x | 1.0 | x | x
Cc1ccc(NC(=O)NCC2CCN(Cc3cccc(Cl)c3)CC2)c(Cl)c1 | -53.6% | -65.5* | 12.6µM* | u
CC(C)NC(=O)Cn1cc(C(=O)C2CC2)c2ccccc21 | 7.8% | -61.4* | 5.9% | u
CCOc1cc(/C=C2\CN(CC)C/C(=C\c3ccc(O)c(OCC)c3)C2=O)ccc1O | 2.08µM* | -100.9* | 4.47µM* | 2.08µM*
CCOC(=O)C1CCN(CCC(=O)Nc2ccccc2OC)CC1 | x | -2.1 | x | x
Cc1cc(C)c(S(=O)(=O)N(CC(=O)N2CCOCC2)C2CCCCC2)c(C)c1 | u | -0.3 | -5.7% | u
CCOc1ccc(C(=O)c2cn(CC(=O)Nc3ccc4c(c3)OCO4)c3ccc(OC)cc3c2=O)cc1 | x | -8.3 | x | x
O=C(CNC(=O)c1ccccc1Cl)OCc1cc(=O)n2ccsc2n1 | x | 5.5 | x | x
Cc1ccc(C(=O)c2cn(Cc3ccccc3F)c3cc4c(cc3c2=O)OCO4)cc1 | x | -36.0 | x | x
CCc1nn(CCCC(=O)NCc2ccccc2Br)c(=O)c2cc3occc3n12 | -16.4% | -68.1*! | 37.6% | 2.6%
CS(=O)(=O)CCC(C(=O)OCc1ccc(Br)cc1)N1C(=O)c2ccccc2C1=O (configuration not stated) | -2.9% | -3.4 | 4.7% | 19.9%
CC(=O)Nc1nonc1-c1nc2ccccc2n1CC1CC1 | 19.2% | -67.1* | u | -11.1%
Nc1ccc2cc3ccc(N)cc3nc2c1 | 3.79µM* | x | x | 2.39µM*
c1ccc(CNc2c3ccccc3nc3ccccc23)cc1 | 2.94µM* | -100.3* | u | u
CCOC(=O)c1c(NC(=O)/C=C/C(=O)O)sc(C)c1-c1ccc(C(C)(C)C)cc1 | 1.65µM* | u | u | 31.4%[5.75 µM]
COC(=O)CCN(Cc1cccc(OC)c1OC)S(=O)(=O)c1ccccc1Br | x | -15.6 | x | x
Cn1c(=O)n(C)c2cc(N3CCCCC3)c(NC(=O)Nc3ccc(Br)cc3)cc21 | x | -33.3 | x | x
CCOc1ccc2nc(NC(=O)COc3ccc(N(C)S(=O)(=O)c4ccc(C)cc4)cc3)sc2c1 | 2.33µM* | u | 0.7% | u
CC1(C(=O)OCc2cc(=O)n3cc(Br)ccc3n2)CC1(Cl)Cl (configuration not stated) | 296.7% | 22.2 | -5.1% | 102.9%
CCOCCCn1c(=N)c(C(=O)NC2CCCC2)cc2c(=O)n3cccc(C)c3nc21 | x | 14.4 | x | x
CCOc1cc(/C=C\[N+](=O)[O-])ccc1OCC(=O)N1CCOCC1 | u | -92.4* | u | u
O=C(c1ccco1)c1cn(CC(=O)N2CCCc3ccccc32)c2ccccc12 | u | 33.3 | 11.2µM* | -7.8%
CC(=O)Nc1ccc(OCC(O)CN2CCN(S(=O)(=O)c3ccc(NC(C)=O)cc3)CC2)cc1 (configuration not stated) | x | -21.9 | 16.5% | u
COc1ccc(OC)c(CNC(=O)c2cc3c(=O)oc4ccc(C)cc4c3s2)c1 | x | 11.4 | x | x

Screening data: PubChem BioAssay, National Center for Advancing Translational Sciences (NCATS)
